Bioassay records as filed in PubChem.
FBW7 activator – activators of human E3 ligase FBW7; actives 0.13% (n = 650,000); normalized activity (activation), % at 26.1 µM; AlphaScreen FBW7–phospho-cyclin E peptide binding, activator screen; AID 1259310; in the data active = normalized activity above about 1.9%;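 also: purified mutant Fbw7 with reduced substrate affinity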
GPR151 activ – human GPR151 activation; Q8TDV0; PathHunter beta-arrestin GPR151 cells, luminescence; activation, % at 11.2 µM; actives 1% (n = 650,000); AID 1508602; in the data active = activation above about 4.9%
Target sequence (Q8TDV0 whole entry, looked up): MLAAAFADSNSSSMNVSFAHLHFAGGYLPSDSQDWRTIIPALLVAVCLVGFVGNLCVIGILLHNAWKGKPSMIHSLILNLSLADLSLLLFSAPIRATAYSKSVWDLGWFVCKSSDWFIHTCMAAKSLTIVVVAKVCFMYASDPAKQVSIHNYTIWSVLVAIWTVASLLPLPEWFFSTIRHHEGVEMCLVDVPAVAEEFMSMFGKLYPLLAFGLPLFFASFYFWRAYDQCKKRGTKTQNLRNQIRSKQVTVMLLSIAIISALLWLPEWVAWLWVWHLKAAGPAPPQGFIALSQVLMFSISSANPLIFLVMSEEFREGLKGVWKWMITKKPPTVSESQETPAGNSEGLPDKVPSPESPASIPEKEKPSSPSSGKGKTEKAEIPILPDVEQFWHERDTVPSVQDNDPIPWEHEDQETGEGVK
TEAD-YAP inh – TEAD-YAP interaction inhibition; HEK-TIYL cells, TEAD-Gal4/YAP UAS-luciferase luminescence; inhibition, % at 9.12 µM; actives 1.4% (n = 640,000); AID 1259422; in the data active = inhibition above about 32%
MITF primary – human MITF inhibition, primary screen; O75030; AlphaScreen MITF homodimerization, bead proximity signal; inhibition, % at 2.6 µM; actives 0.91% (n = 650,000); AID 1259374; in the data active = inhibition above about 50%
Hits are given with their value; i = inactive. Only some compounds are listed: those with a hit (about 3.5% of all), similar ones and a draw of the others.

SMILES | FBW7 activator | GPR151 activ | TEAD-YAP inh | MITF primary
O=C(NCCO)Nc1ccc2nc(-c3ccco3)c(-c3ccco3)nc2c1 | i | i | i | 89
COc1ccc(C(=O)Nn2c(SCC(=O)c3ccc(F)cc3)nc3ccccc3c2=O)cc1 | i | i | 46.2 | i
COc1ccc(Br)cc1CN1CCN(Cc2c[nH]c3ccccc23)CC1 | i | i | i | i
CCN(CC)c1ccc2c(Cl)c(Br)c(=O)oc2c1 | 6.2 | i | i | i
O=C1C(C=Nc2cccc(C(F)(F)F)c2)=C(O)c2ccccc21 | i | i | 70 | i
O=c1c2cc(Br)ccc2[nH]c(=S)n1CC1CCCO1 (centres undefined) | i | i | i | i
O=C(c1cc(-c2cccc(O)c2)on1)N1CCCCC1 | i | i | 67 | i
COC(=O)C1=C(C)NC(C)=C(C(=O)OC)C1c1cn(-c2ccccc2)nc1-c1ccc(OC)c(Br)c1 | i | i | i | i
Cc1ccc(S(=O)(=O)/N=C2/C=C(ON=C3C=CC(=O)C=C3)C(=O)c3ccccc32)cc1 | i | i | 45 | i
O=C(Nc1cccnc1)c1ccc([N+](=O)[O-])cc1Cl | i | i | i | i
O=C(CCCSc1ccc(Cl)cc1)Nc1nc(-c2ccccn2)cs1 | i | i | 39 | i
O=C(Oc1coc(CSc2ncccn2)cc1=O)c1ccccc1I | i | i | i | i
Cc1ccccc1NC(=O)c1cccc(NC(=O)CCC(=O)OCC(=O)c2ccccc2)c1 | i | i | i | i
CC(=O)N1CCSc2cc(S(=O)(=O)NCCCc3ccccc3)ccc21 | i | i | 35 | i
Nc1nc(NCc2ccccc2)cc(-c2ccc3[nH]ccc3c2)n1 | i | i | 34 | i
CCN(CC)c1ccc(N=Cc2c(O)[nH]c(=S)[nH]c2=O)cc1 | i | i | i | 50.7
O=C1[C@@H]2C[C@H](NCc3sc4ccccc4c3Cl)CN2C(=O)[C@@H]2CCCN12 | i | i | 38.6 | i
Cc1ccc(NS(=O)(=O)CCOc2ccccc2)cc1F | i | i | 38.8 | i
CC1CCCCN1C(=O)c1ccc(Sc2ccc(F)cc2)c([N+](=O)[O-])c1 (centres undefined) | i | i | i | i
Cc1cccc(-c2nc3ccccc3c(=O)n2NCc2ccccc2F)c1 | i | i | i | i
O=C(O)CN1C(=O)C(=O)c2cc([N+](=O)[O-])ccc21 | i | i | i | i
O=C(c1ccc(F)cc1Cl)N1CCC(Oc2nc3c(F)cccc3s2)CC1 | i | i | i | i
Nc1c(C(=O)Nc2ccc(F)cc2)sc2nc(-c3ccc4c(c3)OCO4)ccc12 | i | i | i | i
CCc1c(Cc2[nH]c(C)c(C(C)=O)c2C)[nH]c(C(=O)O)c1C | 15.0 | i | i | i
CSc1nc2n(n1)C(c1ccc(Cl)cc1)C1=C(CC(C)(C)CC1=O)N2 (centres undefined) | i | i | i | i
SMILES | FBW7 activator | GPR151 activ | TEAD-YAP inh | MITF primary
COc1ccc(CN2CCCN(Cc3ccc(OC)cc3)C2c2c(Cl)cccc2Cl)cc1 | i | i | i | i
O=C1NC(=O)N(Cc2ccco2)C(=O)/C1=C\c1ccc(-c2ccc(Br)cc2)o1 | i | i | i | 69.8
COc1ccc(C(=O)c2sc(Nc3ccc(F)cc3)nc2N)cc1OC | i | i | i | i
CC1CCc2c(sc3ncnc(N(C)CCC#N)c23)C1 (centres undefined) | i | i | i | i
CC(=O)c1ccc(N=Nc2ccc(O)cc2)cc1 | i | i | 99 | i
O=C(NNC(=O)c1nn(-c2ccc(Cl)cc2)cc1O)c1ccc2ccccc2n1 | i | i | 65 | 69
CCOC(=O)c1csc2c1CCC(Br)(Br)C2=O | i | i | i | i
CCOc1ccc(S(=O)(=O)N2CCCc3ccccc32)c2cccnc12 | i | i | 48 | i
c1ccc2c(c1)Cn1nc(-c3c[nH]c4ccccc34)nc1-2 | i | i | 76.8 | i
Clc1ccc(-c2cnc3ccc(NCCc4cccnc4)nn23)cc1 | i | i | 51.6 | i
COc1cccc(CC(C2CCN(Cc3ccccn3)CC2)N(C)C(=O)c2ccco2)c1 (centres undefined) | i | i | i | i
c1cncc(C(c2nnnn2C2CCCCC2)N2CCN3CCCC3C2)c1 (centres undefined) | i | i | i | i
COC(=O)c1ccc2c(c1)C1C=CCC1C(c1ccc(C(=O)O)cc1)N2 (centres undefined) | i | i | i | 69.6
CCCCC(=O)NC(c1ccccc1OC)c1ccc2cccnc2c1O (centres undefined) | i | i | 73 | i
CCOC(=O)C(=O)C1=C(N2CCOCC2)/C(=C\c2ccc(Br)cc2)CC1 | i | i | i | i
